# A selection: hits, their analogues and other compounds. The true share with any hit is near 19%.
# IL1B secr inh – blocks inflammasome-driven IL-1 beta release. activity change, % at 57.5 µM. hit rate 4.7% among 360,000. THP-1 LPS/ATP IL-1B secretion, AlphaLISA, 16 h; stronger effect = lower value; in the data active means activity change below about -50%; inconclusive means mostly about -30% to -49%
#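 Secreted IL-1B measured by AlphaLISA bead assay after 16 h compound exposure of THP-1 cells; compounds (final up to 57.5 uM) added 1 h before LPS (250 ng/mL) and ATP (1.25 mM) stimulation; lower signal means less secretion.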
# S-ASM inh – human S-ASM enzyme inhibition | hit rate 0.006% among 340,000 | placental ASM, HMU-PC fluorogenic substrate, 60 min | P17405 | AID 504937 | Potency, µM (top dose mostly 57.5 µM), hits mostly inhibitors
# Target sequence (P17405 47-631 limits assumed): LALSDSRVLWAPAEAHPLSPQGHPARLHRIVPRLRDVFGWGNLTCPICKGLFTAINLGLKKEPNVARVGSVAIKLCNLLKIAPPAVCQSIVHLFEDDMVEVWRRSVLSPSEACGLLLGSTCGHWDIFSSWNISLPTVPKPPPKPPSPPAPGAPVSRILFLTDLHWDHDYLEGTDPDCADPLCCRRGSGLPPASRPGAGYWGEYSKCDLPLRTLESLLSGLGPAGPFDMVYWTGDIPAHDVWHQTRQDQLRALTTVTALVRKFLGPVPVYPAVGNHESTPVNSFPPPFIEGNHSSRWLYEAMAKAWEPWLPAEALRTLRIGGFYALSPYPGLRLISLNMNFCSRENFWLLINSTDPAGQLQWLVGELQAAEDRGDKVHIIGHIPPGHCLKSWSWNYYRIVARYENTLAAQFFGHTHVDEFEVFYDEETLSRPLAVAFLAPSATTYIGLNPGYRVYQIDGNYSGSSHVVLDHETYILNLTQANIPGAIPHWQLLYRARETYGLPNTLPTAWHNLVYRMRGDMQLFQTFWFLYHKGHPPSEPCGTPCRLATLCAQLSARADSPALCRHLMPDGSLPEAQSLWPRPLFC
#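 qHTS format. ASM enzyme prepared from human placenta hydrolyses the fluorogenic substrate HMU-PC0 (9 uM final) over 60 min at 37 °C after a 10 min compound preincubation.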
# TGFb SMAD3 inh – blocks TGF-b signaling. HepG2 CAGA-GFP TGF-b/SMAD3 reporter, GFP fluorescence, 18 h; TGF-beta stimulated, 500 pg/mL final. Potency, µM (series often up to 46.1 µM), most hits filed as inhibitors. hit rate 1.2% among 410,000; further: nearly all actives have a fitted effect of over 65% in size
#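 GFP signal (ex488/em500-530) from TGF-beta-stimulated HEPG2 CAGA-GFP cells, 500 pg/mL final, 18 h at 37 degrees C in DMEM plus 1% FBS, normalized to unstimulated and DMSO-stimulated controls.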
# DT40 TDP1 CPT – growth inhibition of DT40 Tdp1-/-;hTDP1 cells with camptothecin (screen for TDP1 inhibitors); hit rate 12% among 420,000; Potency, µM (titrated, usually from 46.2 µM), hits mostly inhibitors; AID 686979; chicken DT40 Tdp1-/-;hTDP1 cells + 20 nM CPT, ATP luminescence, 48 h; further: nearly all actives have a fitted effect of over 55% in size
#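 Cell growth measured by CellTiter-Glo luminescence after a minimum 48 h, 37 C compound exposure with 20 nM CPT in Tdp1-knockout DT40 cells stably expressing hTDP1, seeded 400/well; qHTS titration format.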
# HepG2 tox – HepG2 cytotoxicity, counter-screen for TGF-b inhibitors; HepG2 CAGA-GFP viability, ATP luminescence, 18 h; Potency, µM (doses to about 46.1 µM), actives largely listed as cytotoxic; hit rate 0.76% among 410,000; AID 588856
#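 HepG2 CAGA-GFP cells (1000/well, DMEM with 1% FBS) received compound, then TGF-beta at 500 pg/mL final, and were incubated 18 hours at 37 degrees C. Viability was read by CellTiter-Glo luminescence. Media-only wells were set as complete cell-killing and DMSO as no toxicity.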
# DT40 TDP1 no CPT – qHTS for Inhibitors of human tyrosyl-DNA phosphodiesterase 1 (TDP1): qHTS in cells in absence of CPT | hit rate 15% among 420,000 | Potency, µM (doses to about 46.2 µM), actives largely listed as inhibitors | DT40 Tdp1-/- hTDP1 cells, no CPT, ATP luminescence, 48 h; further: nearly all actives have a fitted effect of over 55% in size
#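 No-CPT arm: Tdp1-/-;hTDP1 DT40 cells (400/well) plus compounds, incubated ≥48 hr at 37 °C. Readout CellTiter-Glo luminescence.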
# Hits are given with their value; - = inactive; ? = inconclusive; . = not tested or not shown; [ ] = dose if it differs, or a comment. Unless noted, the call rests on the fitted dose curve; in most records, active means well fitted curve in the direction sought with a large enough effect; inconclusive means small, poorly fitted or top-dose-only effect, or another doubt; inactive means no such curve, though single readings can be large; an effect the other way counts as inactive or inconclusive.
SMILES,IL1B secr inh,S-ASM inh,TGFb SMAD3 inh,DT40 TDP1 CPT,HepG2 tox,DT40 TDP1 no CPT
CCN1C(=NCc2cccc(C(F)(F)F)c2)N[C@@H](c2cccc(C(F)(F)F)c2)C(C(=O)OC)=C1C,.,.,3.55µM,4.47µM,-,5.01µM
Cc1cc(C)c(C)c(S(=O)(=O)NCCCN2CCCC2=O)c1C,-,-,-,-,-,-
CCOC(=O)C1C(=O)C=C(c2cccs2)CC1c1ccccc1 (stereo unspecified),-,-,-,?,-,16.4µM
COC(=O)C1=C(C(=O)OC)[C@]2([C@H]3C/C=C\CN[C@@H](Cc4ccccc4)C(=O)N3Cc3ccccc3)C=C[C@H]1O2,.,.,?,?,-,10µM
COc1cc(CN2CC(=O)N(c3ccc(C)cc3)C2=S)cc(OC)c1OC,-,-,-,?,-,26µM
CCC(CC)=N/N=C/c1c(O)n(CC)c2cc(C3=NNC(=O)CC3)ccc12,-,-,-,?,-,9.2µM
Cn1c(=O)c2c(SCC(=O)NC3CCCC3)nc(CC(C)(C)C)nc2n(C)c1=O,-,-,-,-,-,-
O=C(NC1(C(F)(F)F)N=C(c2ccccc2)N(Cc2ccccc2)C1=O)c1ccc(F)cc1 (stereo unspecified),.,.,-,21µM,-,?
CC(C)(C)OC(=O)NCCCCCNC(=O)c1[nH]cnc1C(=O)N[C@@H](CCCCNC(=O)OC(C)(C)C)C(=O)OC(C)(C)C,-,-,?,16µM,-,16µM
COc1ccc(-n2ncc3c(N4CCN(c5cccc(C)c5)C(C)C4)ncnc32)cc1 (stereo unspecified),.,.,?,2.9µM,-,10µM
COC(=O)c1cc(NC(=O)c2ccc(-c3ccc(Cl)cc3Cl)o2)cc(C(=O)OC)c1,.,.,-,-,-,-
Cc1ccc2c(c1)nnn2C1CCN(CC(=O)N2CCN(c3ccc(F)cc3)CC2)CC1,-,-,-,16µM,-,26µM
O=C(OCC(=O)N1CCCCCC1)c1ccc(Cl)c(S(=O)(=O)N2CCCC2)c1,-,-,-,23µM,-,?
CC(c1ccon1)N(C)C(=O)c1cnn(-c2ncc3c(n2)-c2ccccc2CC3)c1C1CC1 (stereo unspecified),.,.,.,-[9.04 µM],.,16µM
NC(=O)c1ccc(NC(=O)C#Cc2ccccc2)cc1,-101,-,?,?,-,8.2µM
CCCNC(=O)c1cc2n(n1)CCCN(Cc1ccc(F)cc1)C2=O,.,.,-,-,-,-
O=C(COc1coc(CN2CCN(c3ccc(F)cc3)CC2)cc1=O)NCC1CCCO1 (stereo unspecified),-,-,-,-,-,-
CCCCCCCNC(=O)C1(CC2CC(c3cccc(Br)c3)=NO2)CCN(C(=O)Cc2ccc(F)cc2)CC1 (stereo unspecified),-59,-,-,?,-,16µM
FC(F)(F)c1cccc(-c2cc3nc(NCCOc4ccccc4)ccn3n2)c1,-,.,?,?,-,?
CC(=O)N1CCC[C@@]2(CCN(c3ccncc3)C2)C1,.,.,.,-,.,-
O=C(OC1CCOC1=O)c1ccccc1C(=O)c1ccc(Cl)c([N+](=O)[O-])c1 (stereo unspecified),-,-,?,?,-,-
CCN(CC)C(=O)COC(=O)c1ccc(C)c(NC(=O)c2ccco2)c1,-,-,-,-,-,-
CC(C)(C)NC(=O)/C(=C/c1ccccc1F)NC(=O)c1ccc([N+](=O)[O-])cc1,-,-,-,-,-,?
Cc1csc(NC(=O)c2ccc3nc[nH]c3c2)n1,-,-[11.5 µM],-,?,-,23µM
CCOC(=O)C1C(=O)C=C(c2cccs2)CC1c1ccccc1C (stereo unspecified),-,-,-,?,-,?
SMILES,IL1B secr inh,S-ASM inh,TGFb SMAD3 inh,DT40 TDP1 CPT,HepG2 tox,DT40 TDP1 no CPT
COc1ccc(/C=C2\SC(=S)N(CCC(=O)NCCCn3ccnc3)C2=O)cc1,-,-,?,?,-,16.4µM
NC(=O)CC(NC(=O)c1ccccc1)c1ccc(N2CCC(N3CCCC3)CC2)c([N+](=O)[O-])c1 (stereo unspecified),-,-,-,-,-,-
CC[n+]1c(C)cc2c(sc3ccccc32)c1C,-,-,?,12µM,-,2.9µM
CC1CCCN(S(=O)(=O)c2ccc(C(=O)Nc3nnc(-c4ccccn4)o3)cc2)C1 (stereo unspecified),-,-,-,?,-,20.6µM
Cc1cccc(C)c1-n1c(C)nn(CCOc2ccccc2)c1=O,-,-,-,-,-,-
O=C(CCc1ccccc1)NCCS(=O)(=O)N1CCN(c2ccccc2)CC1,-,-,-,-,-,-
COc1cc(NC(=O)C2CCC(CNc3c(N4CCCCC4)c(=O)c3=O)CC2)cc(OC)c1 (stereo unspecified),-,-,-,-,-,?
COc1ccc(F)cc1S(=O)(=O)n1cnc2ccccc21,-,-,-,-,-,-
Cc1ccc(-n2ncc(C(=O)NCCCN3CCCCC3)c2C2CCN(C(=O)OC(C)(C)C)CC2)c(C)c1,.,.,?,?,-,?
Cc1cc(F)ccc1S(=O)(=O)Nc1ccc2c(c1)CCCN2C(=O)c1cccs1,.,.,16µM,21µM,-,23µM
Cc1ccc2c(c1)C(c1ccncc1)=NNC(c1ccccc1)=N2,-,-,-,-,-,-
COc1ccc2nc(SCC(=O)NC3CC3)c(C#N)cc2c1,-,-,-,-,-,-
COc1ccc(C(=O)NCC(c2ccco2)N2CCc3ccccc32)c(OC)c1 (stereo unspecified),-,-,-,?,-,7.3µM
O=C(CCl)N1c2ccccc2Sc2c1ccc1ccccc21,-102.2,-,-,3.66µM,-,5.8µM
CCOc1c2ccc(C(=O)NCC34CC5CC(CC(C5)C3)C4)cc2nn1CC,?,-,-,29.1µM,-,16.4µM
COC(C/C=C/C(=O)COCc1ccccc1)OC,-87,-,?,15µM,-,?
Cc1ccccc1NC(=S)N=Nc1c(O)n(C)c2ccc(S(=O)(=O)N3CCOCC3)cc12,-,-,5.6µM,8.2µM,-,7.3µM
COc1cc(-c2nnc(SCCOc3ccc(Cl)cc3)o2)cc(OC)c1OC,.,.,-,?,-,8.2µM
CC(C)(C)OC(=O)NC1CNNC1=O (stereo unspecified),-,-,?,-,-,-
CC(C)(C)C(=O)Nc1ccccc1C(=O)OCc1cc(=O)n2ccsc2n1,.,.,-,-,-,-
Cn1c(=O)c2c(nc(N3CCC(C(N)=O)CC3)n2CCSc2nc3ccccc3s2)n(C)c1=O,-,-,-,?,-,?
COc1ccc(/C=N/N(Cc2ccccc2)c2ccccc2)cc1O,-86,-,?,?,-,?

# From PubChem
